# Assay results published in PubChem BioAssay (NCI).
# This is part of a sample that, as a whole, favours compounds with a hit. Of some 83,000 tested, about 20% had one in any assay.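 Percent growth is the endpoint: 0 to 100 indicates growth inhibition (40 means 60% inhibition), 0 means no net growth, and negative values indicate cell death.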 Unmarked numbers belong to inactive results. The source made the active and inactive calls. How the source made its calls: active means growth percent below 10; inactive means the rest.
# System: HL-60(TB) leukemia
# Assay: NCI-60 one-dose screen, 48 h (100 = growth as untreated, 0 = no growth, -100 = all killed)
# Settings: 10 µM unless noted
row,Structure (SMILES),growth
1,O=C1/C(=C\c2cn(C(=O)c3ccc(Cl)cc3)c3ccccc23)c2ccccc2N1C(=O)c1ccc(Cl)cc1,54.2%
2,CCCCCCCCCCCCCCCCCC1=NC(C)(C)CN1CCO,-62.2% (active)
3,COc1ccc(C(=S)N2CCN(c3ccc(Cl)cc3)CC2)cc1,89.7%
4,CCSc1nc2scc(C)c2c(=O)[nH]1,99.8%
5,Cc1ccccc1NS(=O)(=O)c1cccc(C(=O)Nc2ccc(Br)cc2)c1,27.6% [25 µM]
6,N#Cc1cccc(OCc2nc(N)nc(N)c2-c2ccc(Cl)c(Cl)c2)c1,29.8%
7,O=c1cc(N/N=C/c2ccc(F)cc2)c2cc(Cl)ccc2[nH]1,-9.23% (active)
8,C=C1CC[C@@H]2C(C)(C)[C@H](O)CC[C@@]2(C)[C@@H]1COc1ccc2ccc(=O)oc2c1,46.4%
9,COc1ccc(-n2[nH]c3c(cnc4ccccc43)c2=O)cc1,97.3%
10,CCN(c1ccc(Cl)cc1)c1nc(-c2ccc([N+](=O)[O-])cc2)cs1,96.1%
11,O=C(Cn1c2ccccc2c2ccncc21)N/N=C/c1c[nH]c2ccccc12,74.5%
12,COc1cccc2c1C(=O)c1c(O)c3c(c(O)c1C2=O)CC(O)(/C(C)=N/NC(=O)CCCCC(=O)N/N=C(\C)C1(O)Cc2c(O)c4c(c(O)c2C(OC2CC(N)C(O)C(C)O2)C1)C(=O)c1c(OC)cccc1C4=O)CC3OC1CC(N)C(O)C(C)O1 (stereo not given),-9.19% [5 µM] (active)
13,O=C1/C(=C/c2ccccn2)CCc2ccccc21,56.6%
14,O=C(c1cccc(N2CCOCC2)n1)c1c[nH]c2ccccc12,98.9%
15,C=CCCCCCCCCCOC(C)=O,120%
